Only some compounds are listed: those with a hit (about 14% of all), similar ones and a draw of the others.
Sm TGR block = blocks Schistosoma mansoni thioredoxin glutathione reductase. Potency, µM (series often up to 114 µM), inactives show at the highest dose activity change, negative = inhibition, hits mostly inhibitors. hit rate 3% among 360,000. purified TGR, DTNB reduction, TNB absorbance 405 nm; note: potency is the fitted concentration of half-maximal effect; nearly all actives have a fitted effect of over 60% in size
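First, TGR (20 nM dispensed) and NADPH were mixed with compound. Second, a 15 min room-temperature incubation followed. Third, further NADPH and then DTNB were added to start the reaction. Finally, TNB absorbance was monitored kinetically.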
Pf growth 96h = P. falciparum growth inhibition at 96 hour, primary screen for plastid delayed-death inhibitors | P. falciparum luciferase reporter growth, 96 h | Potency, µM (doses to about 28.7 µM), for the others: top-dose activity change, negative = inhibition, most hits filed as inhibitors | hit rate 6.9% among 320,000 | AID 504834; note: potency is the fitted concentration of half-maximal effect
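Luminescence readout: decreased luciferase signal marks inhibited growth of reporter-expressing P. falciparum in infected red cells (2% hematocrit, 0.05% parasitemia final), exposed to compound two generations (96 h, 37 C, 5% CO2).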
FBPA Giardia inh = Giardia lamblia aldolase inhibition. purified Giardia FBPA. hit rate 0.71% among 290,000. Potency, µM (doses to about 59.6 µM), without a hit: at the highest dose activity, negative = inhibition, most hits filed as inhibitors; note: potency is the fitted concentration of half-maximal effect; nearly all actives have a fitted effect of over 55% in size
Target sequence (A8B2U2 whole entry, looked up): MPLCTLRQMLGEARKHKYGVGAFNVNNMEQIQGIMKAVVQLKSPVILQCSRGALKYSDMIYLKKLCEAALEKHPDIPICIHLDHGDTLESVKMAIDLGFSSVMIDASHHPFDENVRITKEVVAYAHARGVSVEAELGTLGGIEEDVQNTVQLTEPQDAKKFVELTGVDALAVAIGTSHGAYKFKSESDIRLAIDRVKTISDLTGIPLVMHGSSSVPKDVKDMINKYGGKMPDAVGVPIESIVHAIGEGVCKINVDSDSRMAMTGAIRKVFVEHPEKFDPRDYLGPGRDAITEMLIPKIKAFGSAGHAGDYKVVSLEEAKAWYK
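40 nM FBPA preincubated 10 min at RT with compound (up to 57.5 uM final), then substrate plus GAPDH/TPI/NAD/arsenate coupling and diaphorase/resazurin added. Fluorescence read after 20 min at RT, 525/598 nm.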
HCMV antiviral = blocks human cytomegalovirus replication; HFF cells, HCMV-luciferase reporter, 72 h; active compounds read low; activity change, negative = inhibition, % at 57.5 µM; AID 1259415; hit rate 4.5% among 410,000; in the data active = activity change below about -60%; inconclusive = no clear call, values can overlap the other calls; inactive = above about -39%
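Two-dose cell screen: HFF monolayers treated with compounds and infected with luciferase-expressing HCMV at 1 PFU/cell, 72 h at 37C, then lysed for luciferase measurement.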
Pf growth 48h = P. falciparum growth inhibition at 48 hours (one generation). hit rate 5.9% among 310,000. P. falciparum luciferase growth in erythrocytes, 48 h. Potency, µM (doses to about 28.7 µM), without a hit: top-dose activity change, negative = inhibition, actives largely listed as inhibitors; note: potency is the fitted concentration of half-maximal effect
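A one-generation exposure of luciferase-tagged malaria parasites in RPMI 1640/Albumax erythrocyte culture, 37 C and 5% CO2. Inhibition is inferred from decreased luminescence after adding detection reagent.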
An asterisk follows results filed as active; u = inconclusive; x = no result given; [ ] = dose if it differs, or a comment. Unless noted, calls come from the whole dose curve; as a rule, active = well fitted curve in the direction sought with a large enough effect; inconclusive = small, poorly fitted or top-dose-only effect, or another doubt; inactive = no such curve, though single readings can be large; an effect the other way counts as inactive or inconclusive. % is set by controls: 0 for no effect and ±100 for the full control effect.

SMILES	Sm TGR block	Pf growth 96h	FBPA Giardia inh	HCMV antiviral	Pf growth 48h
O=C(NCCCN1CCCC1)c1cc2c(Cl)nc3ccccc3c2s1	-2%	5.9µM*	-9%	-35	u
COc1cccc(C2=Nn3c(nnc3-c3ccccc3C)SC2)c1	x	x	10µM*	x	x
COc1cccc(CN(c2ccc3c(c2)CCC3)S(=O)(=O)c2ccc(-n3cnnn3)c(OC)c2)c1	-9%	u	-16%	24	u
CSc1nc(N)c2ncn([C@H]3O[C@H](COP(=O)(O)OP(=O)(O)OP(=O)(O)O)[C@@H](O)[C@@H]3O)c2n1	x	x	7%	x	x
Cc1nn(CC(=O)NNC(=O)c2ccccc2F)c([N+](=O)[O-])c1Br	5%	9%	1%	21	12%
CC(=O)Nc1ccc(NC(=O)c2csc([C@@H]3C[C@H](O)[C@@H](CO)O3)n2)cc1	x	x	x	-26	x
Cc1ccc2c(c1)nnn2C1CCN(CC(=O)Nc2ccccc2N2CCOCC2)CC1	1%	37%	3%	x	2.1µM*
CC[n+]1c(/C=C/C=C/N(C(C)=O)c2ccccc2)sc2cc(OC)ccc21	-9%	13%	-6%	-66*	9.3µM*
CCOC(=O)COc1ccccc1C(=O)c1cnn(-c2ccccc2)c1	-1%	41%	-4%	35	x
CCN1C(=S)SC(=O)C1=C1C=C(C)N(CCO)C(C)=C1	62%[11.4 µM]	27%	-24%	-68*	x
COc1cc(-c2cc(C(=O)Nc3ccc(S(N)(=O)=O)cc3)c3ccccc3n2)cc(OC)c1OC	6%	u	0%	17	u
O=C(/C=C/c1ccco1)N(Cc1ccc(F)cc1)C1CCS(=O)(=O)C1 (centres undefined)	7.9µM*	0%	0%	11	26%
COc1ccc(CN2CCC[C@]3(N[C@H](c4ccc(C(F)(F)F)cc4)[C@@H]4C(=O)N(C)C(=O)[C@@H]43)C2=O)cc1	x	x	x	-12	x
Cc1cc(C(O)c2ncc(-c3ccc(Oc4ccccc4)cc3)[nH]2)ccc1F (centres undefined)	x	x	x	-8	x
COc1cccc(N2CCN(C(=O)CCCn3c(=O)[nH]c4ccc(Br)cc4c3=O)CC2)c1	-3%	x	x	-22	x
COC(=O)c1sccc1NC(=S)N1CCCC(C)C1 (centres undefined)	2%	u	9%	2	12µM*
C/C(=N\Nc1ccc(C(=O)O)cc1)c1ccc(Cl)s1	-2%	u	-3%	249	148%
Cc1c(CCNC(=O)C(C)(C)C)sc2nc(-c3ccc(F)cc3)nn12	7%	x	x	-91*	x
O=C1CC(Nc2ccc(N3CCOCC3)cc2)C(=O)N1c1cccc(C(F)(F)F)c1 (centres undefined)	28µM*	1%	-26%	x	u
CC1=CC(C)(C)N2C(=O)C3(C(C#N)=C(N)Oc4cc(C)oc(=O)c43)c3cccc1c32 (centres undefined)	9%	15µM*	3%	31	u
O=C(NCC(=O)N(Cc1cccs1)C(C(=O)NC1CCCCC1)c1ccncc1)c1ccco1 (centres undefined)	45µM*	5.9µM*	-7%	-15	u
O=C(CCCOc1ccc(Br)cc1)Nc1ccc(S(=O)(=O)N2CCOCC2)cc1	2%	8.3µM*	x	-32	u
CCc1noc(C)c1C(=O)N1CCCSC1=Nc1ccccc1	1%	37%	x	-22	u
O=C(NNS(=O)(=O)c1ccccc1)c1cccc(F)c1	56µM*	9%	-14%	2	8%
Cc1c(C(=O)N(C)C)sc2c1c(=O)n(-c1ccc(Cl)c(Cl)c1)c(=O)n2Cc1ccc(F)cc1	5%	x	x	27	x
SMILES	Sm TGR block	Pf growth 96h	FBPA Giardia inh	HCMV antiviral	Pf growth 48h
CCCCc1nc(NCCNC(=O)c2ccco2)c(C#N)c2c1CSC(C)(C)C2	1%	x	-19%	16	8.3µM*
C#CCOCCOCCOCCNc1nc(N2CCN(C(=O)[C@H](CCC(=O)O)n3cc(C(N)CO)nn3)CC2)nc(N2CCN(C(=O)[C@H](CCC(=O)O)n3cc(C(N)CC(C)C)nn3)CC2)n1 (some centres undefined)	-20%	u	-24%	x	64%
Cc1ccc(C(=O)C2=C(O)C(=O)N(Cc3ccco3)C2c2cccc(Br)c2)o1 (centres undefined)	11µM*	50%	-9%	-27	17%
CCC(NC(=S)NCc1ccc(F)cc1)c1ccc(C)cc1 (centres undefined)	2%	10µM*	10%	-35	9.3µM*
CCCCN1C(=O)CCC(C(=O)O)C1c1ccc([N+](=O)[O-])cc1 (centres undefined)	11%	51%	8%	22	25%
Cc1ccc(C2(c3ccc(C)cc3)CC2C(=O)Nc2ccc([N+](=O)[O-])cc2O)cc1 (centres undefined)	8%	0.66µM*	u	-102*	0.83µM*
Cc1cc(C(N)=O)c2ccccc2n1	-16%	u	0%	-16	10%
COc1ccc(N(CC(=O)Nc2ccc(OC)c(Cl)c2)S(=O)(=O)c2c(C)noc2C)cc1	4%	27%	-11%	-14	8.3µM*
COc1ccccc1NS(=O)(=O)c1cc(NC(=O)c2ccc(=O)[nH]c2)ccc1N1CCOCC1	-1%	12µM*	-1%	-14	u
O=S(=O)(N/N=C\c1ccc2c(c1)OCO2)c1ccc(F)cc1	3%	-84%	-27%	8	32%
CCOC(=O)[C@@H]1[C@H]2COc3ccccc3[C@H]2N2C(=O)N(c3ccc(C(F)(F)F)cc3)C(=O)[C@]12C	4%	5.2µM*	-8%	-15	10µM*
Cc1ccc(C)c(C(=O)CSc2nc(-c3ccccc3)nc3c2CCCC3)c1	-6%	x	x	-10	x
COc1ccc(Oc2coc3cc(OC(=O)/C=C/c4ccc(F)cc4)ccc3c2=O)cc1	-19%	4.1µM*	3%	19	u
CCOC(=O)CCNC(=O)C1=CN2CCN(Cc3ccccc3C)C(=O)N=C2O1	x	x	x	6	x
COC(=O)c1ccc([C@H]2C=C(C(=O)O)O[C@@H](OCc3ccc(CO)cc3)C2)cc1	10µM*	56%	13%	5	43%
COc1ccccc1NC(=O)CN(c1ccc(C(C)C)cc1)S(=O)(=O)c1c(C)noc1C	1%	x	x	-15	x
COc1coc(C(O)C[N+](=O)[O-])cc1=O (centres undefined)	50µM*	-14%	-19%	-28	9%
C#CCOCCOCCOCCNc1nc(N2CCN(C(=O)CCCCCCCCCCNC(=O)[C@H](CCCCN)n3cc(C)nn3)CC2)nc(N2CCN(C(=O)CCCCCCCCCCNC(=O)[C@@H]([C@H](C)CC)n3cc(CCCCCN)nn3)CC2)n1	25µM*	4.1µM*	x	x	3.3µM*
NC(=O)CSc1nnc(-c2cccs2)n1Cc1ccco1	-21%	13%	-2%	18	6%
CCCC[C@H](NC(=O)[C@H](CC(C)C)NC(=O)[C@@H](Cc1c[nH]c2ccccc12)NC(=O)[C@H](Cc1ccccc1)NC(=O)[C@@H](Cc1c[nH]c2ccccc12)NC(=O)[C@H](CC(N)=O)NC(=O)[C@@H](Cc1c(Cl)cccc1Cl)NC(=O)[C@@H]1CCCN1C(=O)[C@H](Cc1ccccn1)NC(=O)[C@@H]1CCCN1C(=O)[C@H](N)CCCCNC(=O)c1cccnc1)C(N)=O	x	x	2%	x	x
Cc1nn(C)c2ncc(C(=O)c3cc(F)ccc3O)cc12	5%	10µM*	-2%	-7	x
CCn1c(=O)n(CC2CCC(C(=O)NC(C)C)CC2)c(=O)c2sccc21 (centres undefined)	u	x	x	2	x
COc1ccc(C(c2nnnn2Cc2ccccc2)N2CCN(c3nc4ccccc4s3)CC2)cc1OC (centres undefined)	-8%	18%	u	12	10µM*
COc1ccccc1CNC(=O)CSc1nc(-c2ccc(OC)c(OC)c2)cc(C(F)(F)F)n1	-13%	x	x	-3	x

High-throughput results deposited in PubChem by National Center for Advancing Translational Sciences (NCATS).
